Laboratory results: PubChem BioAssay AID488835 (Broad Institute, 2010)
The whole screen tested about 1,400 compounds, of which about 140 (10%) were called active.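 Rule for the calls: active = Half-maximal inhibitory dose from the fit at or below ten times the top valid tested dose; inconclusive = Invalid fit, or flat curve showing 30 to 70% inhibition; inactive = the rest.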 These entries were drawn from the full list. Results with a measured potency or affinity are listed apart.

Molecular target: Lysine-specific demethylase 4C (Homo sapiens) (UniProt Q9H3R0)
Sequence (Q9H3R0 1-420 limits assumed): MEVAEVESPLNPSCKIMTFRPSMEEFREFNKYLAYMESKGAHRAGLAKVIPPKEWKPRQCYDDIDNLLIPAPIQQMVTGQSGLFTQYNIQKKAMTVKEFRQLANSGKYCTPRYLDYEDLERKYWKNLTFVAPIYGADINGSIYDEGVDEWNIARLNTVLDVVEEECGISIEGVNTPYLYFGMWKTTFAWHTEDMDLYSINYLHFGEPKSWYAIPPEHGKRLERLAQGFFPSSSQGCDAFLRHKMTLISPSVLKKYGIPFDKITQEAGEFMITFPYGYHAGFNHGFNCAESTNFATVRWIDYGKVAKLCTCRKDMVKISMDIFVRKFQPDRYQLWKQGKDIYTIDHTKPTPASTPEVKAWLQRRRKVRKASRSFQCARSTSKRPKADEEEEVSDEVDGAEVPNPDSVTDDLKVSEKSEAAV
Assay: inhibition of JMJD2C H3K9me3 demethylation – biochemical, DELFIA europium, cherry-picked samples, dose response (AID 488835);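 note: signal is the H3K9me2 demethylation product detected by a dimethyl-specific antibody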
Details: GST-JMJD2C(1-420); series mostly up to 6 µM

outcome, inactive:
O=C(CNC(=O)c1ccc(S(=O)(=O)N2CCCC2)cc1)N/N=C/c1ccccc1
C[C@H](CO)N1C[C@H](C)[C@@H](CN(C)C(=O)Nc2ccc3c(c2)OCO3)Oc2c(NS(=O)(=O)c3ccc(F)cc3)cccc2C1=O
Cc1cc(C(=O)Nc2sc3c(c2C#N)CCC(C)C3)no1 (configuration not stated)
COc1ccc(/C(C)=N/Nc2nccnc2Cl)cc1
CNC[C@@H]1Oc2ccc(NC(=O)Nc3cccc4ccccc34)cc2C(=O)N([C@@H](C)CO)C[C@@H]1C
COc1ccc(NC(=O)N(C)C[C@H]2Oc3c(NC(=O)C4CCCCC4)cccc3C(=O)N([C@H](C)CO)C[C@@H]2C)cc1
CC(=O)N/C(=C\c1ccccc1)C(=O)OCC(=O)NC1CCCC1
Cc1ccc(S(=O)(=O)N2[C@@H](c3ccc(Cl)c(Cl)c3)C(C(=O)O)=C[C@H]2C(C)(C)C)cc1
NC(=O)C1CCN(c2nc(-c3ccccc3Br)cs2)CC1
CC(NC(=O)CCC(=O)c1ccc(F)cc1)C1CC2CCC1C2 (configuration not stated)
Cc1ccc(S(=O)(=O)N2CCOC2CNC(=O)C(=O)NCCc2ccc(S(N)(=O)=O)cc2)cc1 (configuration not stated)
Cn1c(=O)[nH]c(=O)c2c1nc(N1CCc3ccccc3C1)n2CCSc1nc2ccccc2s1
CC[C@H]1CCCCc2ccccc2[C@@H](C(=O)C[C@@H](O)CC(C)=O)OC1=O
Cn1c(=O)c2c(nc(NC3CCCCC3)n2Cc2ccccc2)n(C)c1=O
CCOc1ccc2nc(NC(=O)CS(=O)(=O)c3ccc(C)cc3)sc2c1
CC[C@@H]1C=C(C(=O)O)[C@H](c2ccc(C)cc2)N1S(=O)(=O)c1ccc(C)cc1
CCc1ccc([C@@H]2CC=C(C(=O)O)[C@H](c3ccc(Br)cc3)N2S(=O)(=O)c2ccc(C)cc2)cc1
O=C(CSc1ncccn1)NCc1ccc(F)cc1
C[C@H](CO)N1C[C@H](C)[C@H](CN(C)Cc2ccc(Oc3ccccc3)cc2)Oc2ccc(NC(=O)Nc3cccc4ccccc34)cc2CC1=O
COc1ccc(N2CCN(C(=O)Cn3nnc(-c4ccc(N(C)C)cc4)n3)CC2)cc1
Cc1nn(Cc2ccc([N+](=O)[O-])cc2)c(=O)n1-c1cccc(Cl)c1
O=C(c1oc(=O)c2ccccc2c1-c1ccccc1)N1CCOCC1
O=C(Nc1ccccc1)Nc1ccc(S(=O)(=O)N2CCCCC2)cc1
O=C(CSc1ncccn1)Nc1ccc(S(=O)(=O)N2CCCCC2)cc1
Cc1noc(C)c1NC(=O)Nc1cccc2c1O[C@H](CN(C)S(=O)(=O)c1cccs1)[C@@H](C)CN([C@H](C)CO)C2=O
COC(=O)c1cc(OC)c(OC)cc1NC(=O)Cn1nnc(-c2ccccc2Cl)n1
CC12CN3CC(C)(CN(C1)C3c1ccc3ccccc3c1O)C2=O (configuration not stated)
COc1ccc2c(C(=O)NCCCCO)c(-c3ccc(S(C)(=O)=O)cc3)sc2c1
C#CC[N+]1(CC#Cc2ccc(C#CC[N+]3(CC#C)CCOCC3)cc2)CCOCC1
CSc1nc(N2CCN(C)CC2)c2c(c1C#N)CC(C)(C)OC2
Cc1ccc(NC(=O)CSc2ncccn2)c([N+](=O)[O-])c1
Nc1nnc(SC2CC(=O)N(c3ccccc3)C2=O)s1 (configuration not stated)
C=CCN(C(=O)Nc1ccccc1)C1CC(=O)N(c2ccc(OC)cc2)C1=O (configuration not stated)
Cc1nnc2c(N3CCN(C(=O)c4ccco4)CC3)nc3ccccc3n12
Cc1c(C(=O)Nc2ccc3c(c2)OCO3)sc2ncn(CC(=O)N3CC(C)CC(C)C3)c(=O)c12 (configuration not stated)
O=C(Nc1nc2c(s1)C(=O)CCC2)c1ccccc1
CCCN1C(=O)c2ccc(C(=O)Nc3cc(C)ccc3O)cc2C1=O
C[C@H](CO)N1C[C@H](C)[C@@H](CN(C)S(=O)(=O)c2cn(C)cn2)Oc2ccc(NC(=O)C3CC3)cc2C1=O
C[C@H](CO)N1C[C@H](C)[C@H](CN(C)S(=O)(=O)c2ccccc2)Oc2c(NS(C)(=O)=O)cccc2C1=O
COC(=O)c1c(-c2cccs2)csc1NC(=O)CN1CCOCC1
O=C(NCCCN1CCOCC1)c1cccc(S(=O)(=O)N2CCc3ccccc3C2)c1
Cc1nc2ccccn2c1C(=O)NCCCN1CCOCC1
Cc1ccc(S(=O)(=O)N2CCOCC2)cc1NC(=O)COC(=O)c1cc(=O)[nH]c2ccccc12
Cc1c(C(=O)NCc2cccs2)oc2ccccc12
Cc1cc(NC(=O)COc2ncnc3sc(C)c(C)c23)no1
Cn1c(SCC(=O)Nc2cc(S(=O)(=O)N3CCOCC3)ccc2N2CCOCC2)nnc1-c1ccncc1
Cc1ccccc1C(=O)OCCCN=C1NS(=O)(=O)c2ccccc21
O=C(CCc1ccc(S(=O)(=O)NCc2ccccc2)cc1)NCc1ccc2c(c1)OCO2
Cc1noc(C)c1S(=O)(=O)N(C)C[C@H]1Oc2c(NC(=O)Nc3ccccc3)cccc2C(=O)N([C@H](C)CO)C[C@@H]1C
O=C(NN=C1CCCCCCCCCCC1)c1cccc(S(=O)(=O)N2CCOCC2)c1
O=C(CC1NC(=O)NC1=O)Nc1ccccc1 (configuration not stated)
Cc1nnnn1/C(=C\c1ccccc1)C(=O)OCC(=O)NC(C)(C)C
COc1ccc(S(=O)(=O)Nc2ccc3c(c2)C(=O)N([C@H](C)CO)C[C@H](C)[C@H](CN(C)Cc2ccc(C(=O)O)cc2)O3)cc1
Cc1noc(C)c1NC(=O)N(C)C[C@H]1Oc2ccc(NC(=O)Cn3cnnn3)cc2C(=O)N([C@H](C)CO)C[C@@H]1C
Oc1cc(O)cc(/C=C/c2ccc(O)c(O)c2)c1
CC(=O)OCC1OC(OC2C[C@]3(C)C(CC(O)C4C([C@](C)(CCC=C(C)C)OC5OC(CO)C(O)C(O)C5O)CC[C@]43C)[C@@]3(C)CCC(O)C(C)(C)C23)C(O[C@@H]2OC(C)C(O)C(O)C2O)C(O)C1O (some centres not stated)
N=C1C(c2nc3ccccc3s2)=C(O)CN1Cc1ccccc1
CN(C(=O)c1ccccn1)c1nnc(-c2ccccn2)s1
Nc1ccc2oc(-c3ccccn3)nc2c1
O=C(N/N=C/c1nn(-c2ccccc2)cc1-c1ccccc1)c1ccncc1
CS(=O)(=O)N(CCc1ccccc1)CC(=O)NCC1CCCO1 (configuration not stated)
CCCC(=O)Nc1ccc(C(=O)NCC2CCCO2)cc1 (configuration not stated)
Cc1cc(C)n(-c2nnc(C)n2/N=C/c2ccco2)n1
O=C(O)c1cc2cc(Cl)ccc2oc1=O
O=C(CSc1nc2ccccc2c(=O)n1Cc1ccccc1)NCc1ccco1
CCOC(=O)Cn1c(=O)cnc2ccccc21
O=[N+]([O-])c1ccccc1/C=C/C=N/n1c(-c2ccc(Cl)cc2)n[nH]c1=S
CC(C)(C)n1ncc2c(=O)n(Cc3ccccc3Br)cnc21
CCN(CC)c1ccc(C(=O)OCC(=O)N2CCCC2)cc1
O=C(OCC(=O)N1CCCC1)c1ccc(S(=O)(=O)Nc2ccccc2)cc1
C[C@H](CO)N1C[C@H](C)[C@@H](CN(C)C(=O)NC2CCCCC2)Oc2c(NC(=O)c3ccncc3)cccc2C1=O
CCC(=O)N1c2ccc(S(=O)(=O)CCC(=O)NCCC3=CCCCC3)cc2CC1C (configuration not stated)
Brc1ccc(-c2csc(N3CCc4ccccc4C3)n2)cc1
COc1ccc(-n2c(C)cc(/C=N/Nc3nnc(C)n3N)c2C)cc1
O=C(N/N=C/c1ccc([N+](=O)[O-])o1)c1cn(-c2ccccc2)nc1-c1ccc(F)cc1
Cc1cccc(C)c1NC(=S)NN(Cc1ccccc1)c1ccccc1
CCN(CC)CCCOc1ccc(C)cc1Br
O=C(C1CCC1)N(CCc1ccccc1)Cc1nc2ccccc2c(=O)[nH]1
O=C(Nc1ccc(Cl)cc1)N1CCN(c2ccccc2)CC1
COc1ccc(NC(=S)N2CCC(C(=O)N3CCCCCC3)CC2)cc1
COc1ccc(C(C(C(=O)c2ccco2)N2CCOCC2)N2CCOCC2)cc1 (configuration not stated)
CCN1C(=O)C(C(=O)Nc2ccc(OC)cc2)C2CC1(C)Oc1ccccc12 (configuration not stated)
COc1ccc(CC(=O)Nc2ccc(S(=O)(=O)N(C)C)cc2)cc1OC
Cc1onc(-c2c(F)cccc2Cl)c1C(=O)N1CCN(S(C)(=O)=O)CC1
N/C(=N\OC(=O)COc1cc(Cl)c(Cl)cc1Cl)c1ccncc1
C=CCNC(=S)Nc1ccc(N2CCOCC2)c(S(=O)(=O)Nc2ccccc2Cl)c1
CN(C)S(=O)(=O)c1cccc(NC(=S)NCc2ccc3c(c2)OCO3)c1
O=C(NCc1cccc(F)c1)C1CCN(S(=O)(=O)Cc2ccccc2)CC1
COc1ccc(S(=O)(=O)N2CCC(C(=O)N3CCc4ccccc4C3)CC2)cc1
COc1ccc(C2CC(=O)C=C(NNS(=O)(=O)c3ccc(C)cc3)C2)cc1 (configuration not stated)
COCCn1nnnc1C(C(C)C)N1CCCC(C)C1 (configuration not stated)
COc1ccc(NS(=O)(=O)c2cccc(C(=O)OCC(=O)Nc3cc(C)on3)c2)cc1
CCc1ccc(S(=O)(=O)Nc2nnc(N)s2)cc1
O=C(NCCNc1ccc([N+](=O)[O-])cc1C(F)(F)F)c1ccccc1
COC(=O)COc1ccc(S(=O)(=O)N2CCOCC2)cc1C
COc1ccccc1C(c1nnnn1Cc1ccccc1)N1CCN(C2CCCC2)CC1 (configuration not stated)
C/C=C(\C)c1nnc(NC(=O)C(C)C)s1
